Compound activity (PubChem)
GAA inh – alpha-glucosidase (human) inhibition | P10253 | purified human GAA, 4-MU-alpha-glucoside fluorescence | Potency, µM (top dose mostly 76.9 µM), for the others: at the top dose activity change, negative = inhibition, hits mostly inhibitors | hit rate 0.005% among 200,000 | AID 1466;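 further: potency means the concentration at half of the fitted maximal effect; plate controls were uninhibited enzyme wells for no effect and no-enzyme background for full effect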
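Compounds are titrated up to 77 uM against 4 nM human enzyme. Substrate 4-methylumbelliferyl-alpha-D-pyranoside (400 uM) reacts 20 min at room temperature in pH 5.0 buffer; liberated 4-methylumbelliferone is read at 440 nm.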
GLA inh pH 4.5 – blocks human alpha-galactosidase A at pH 4.5 | purified enzyme, 4-MU-alpha-Gal fluorescence, pH 4.5 | activity change, negative = inhibition, % at 105 µM | P06280 | 230,000 tested, under 10 active;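 further: 0% = full activity with enzyme and -100% = basal without enzyme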
GAA glycogen – GAA glycogen-cleavage inhibition or activation | P10253 | recombinant GAA, glycogen substrate, Amplex Red glucose oxidase fluorescence | hit rate 0.38% among 300,000 | Potency, µM (series often up to 76.4 µM), without a hit: at the highest dose activity change, negative = inhibition, actives largely listed as inhibitors;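 further: potency means the concentration at half of the fitted maximal effect; 0% = full enzyme reaction and -100% = no-enzyme basal signal; the screen sought inhibitors and activators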
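qHTS, 1536-well; enzyme 4 nM final; cpd up to 77 uM; substrate bovine liver glycogen 30 ug; 50 mM citrate/phosphate pH 5.0, 0.01% Tween-20; 37 C, 40 min; Amplex Red detection 45 min RT; Hill fit → AC50.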
GLA spleen mod – alpha-galactosidase A (human) modulation. human spleen homogenate, 4MU-alpha-Gal fluorescence, 40 min. AID 2107. hit rate 0.008% among 240,000. P06280. Potency, µM (titrated, usually from 80 µM), for inactives: at the top dose activity change, negative = inhibition, usual class: inhibitors;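 further: potency means the concentration at half of the fitted maximal effect; 0% = enzyme with vehicle and -100% = no enzyme basal signal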
Target sequence (P06280 32-429 limits assumed): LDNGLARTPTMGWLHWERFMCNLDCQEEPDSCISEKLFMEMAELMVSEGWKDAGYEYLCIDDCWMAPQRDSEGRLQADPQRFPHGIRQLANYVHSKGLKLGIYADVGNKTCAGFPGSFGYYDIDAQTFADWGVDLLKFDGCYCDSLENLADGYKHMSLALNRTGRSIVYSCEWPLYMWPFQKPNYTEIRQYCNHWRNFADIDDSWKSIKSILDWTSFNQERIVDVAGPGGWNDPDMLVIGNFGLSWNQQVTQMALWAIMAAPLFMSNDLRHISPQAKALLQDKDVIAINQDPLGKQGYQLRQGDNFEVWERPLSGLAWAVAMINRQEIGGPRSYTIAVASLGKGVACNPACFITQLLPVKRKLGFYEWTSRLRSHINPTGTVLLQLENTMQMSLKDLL
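Spleen homogenate 1 ug + cpd (titration) + 4-MU-alpha-D-galactopyranoside 1 mM; 37C 40 min; 50 mM citrate/phosphate pH 5.0, 0.01% Tween-20; stop pH 10; fluorescence 365/440; AC50 via Hill.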
GAA spleen mod – lysosomal alpha-glucosidase (human) modulation. Potency, µM (top dose mostly 79.9 µM), for the others: at the highest dose activity change, negative = inhibition, hits mostly inhibitors. P10253. human spleen homogenate, 4-MU-alpha-glucoside fluorescence. AID 2112. hit rate 0.006% among 240,000;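 further: potency means the concentration at half of the fitted maximal effect; 0% = enzyme with vehicle and -100% = no enzyme basal signal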
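Enzyme source: human spleen homogenate, 1 ug/well. Buffer 50 mM citric acid/K phosphate pH 5.0, 0.01% Tween-20. 4-MU-alpha-glucoside 1 mM; 37 C x 40 min; NaOH/glycine stop; fluorescence.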
* hit, by the source's call; ? = inconclusive; . = no result given; [ ] = another dose, or the depositor's remark. An excerpt weighted towards active compounds, which were near 0.4% of everything screened. The call rests on the fitted dose curve; in most records, active means well fitted curve in the direction sought with a large enough effect; inconclusive means small, poorly fitted or top-dose-only effect, or another doubt; inactive means no such curve, though single readings can be large; an effect the other way counts as inactive or inconclusive.

SMILES	GAA inh	GLA inh pH 4.5	GAA glycogen	GLA spleen mod	GAA spleen mod
CCCCC/C=C\C/C=C\C/C=C\C/C=C\CCCC(=O)Nc1ccc(O)cc1	?	-8	32µM*	-4%	0%
ON1C2CCCCC2N(O)C1c1ccccc1F (stereo unspecified)	1%	6	8.8µM*	-20%	-4%
C[C@]12CC[C@H]3[C@@H](CCC4=CC(=O)CC[C@@H]43)[C@@H]1CC[C@@H]2O	.	-4	.	-8%	-2%
Oc1ccc(CC2CC3CCN2CC3)cc1O (stereo unspecified)	1%	-5	3.5µM*	-1%	-2%
COc1ccc(C2SCC(=O)Nc3c2c(C)nn3-c2ccccc2)cc1OC (stereo unspecified)	3%	-16	2%	-9%	-9%
O=C1CC(N(O)c2ccccc2)C(=O)N1Cc1ccccc1 (stereo unspecified)	-6%	5	32µM*	0%	2%
O=C(CNC(=O)c1ccc(Cl)cc1)OCC(=O)c1ccc2c(c1)OCCO2	?	3	1%	2%	-4%
CC1CCCCN1CC(O)c1c[nH]c2ccccc12 (stereo unspecified)	.	.	-2%	.	.
O=C1CC(=O)N(Cc2ccccc2)C(=S)N1	.	.	-12%	.	.
O=C(Nc1ccc(COc2ccccc2)cc1)Oc1ccccc1N1CCOCC1	-8%	-3	4µM*	0%	0%
C[C@@H]1O[C@H](C[N+](C)(C)C)CS1	.	4	.	-1%	-5%
CC1(C(=O)O)C2CCC(O2)C1(C)C(=O)O (stereo unspecified)	.	-6	.	6%	-2%
O=C1Nc2cc(Cl)c(Cl)cc2N2CCNC[C@H]12	.	-8	.	-1%	9%
CCN(CC)C(=O)C(C)Oc1cccc2ccccc12 (stereo unspecified)	.	.	.	0%	0%
Cc1cc(/C=C2\C(=O)NC(=O)N(c3ccc(F)cc3)C2=O)c(C)n1-c1ccc(C(=O)O)cc1	28µM*	-20	?	13%	0%
CNC(=O)Oc1cccc2ccccc12	.	1	35µM*	0%	-3%
N#Cc1c(/N=C/c2c(O)n(Cc3ccco3)c(=O)[nH]c2=O)sc2c1CCCC2	11%	-4	14µM*	-18%	-5%
O=C1C2CCN(CC2)C1Cc1ccccc1O (stereo unspecified)	-5%	2	8%	4%	-3%
CCCCCCC(=O)c1c(O)n(-c2ccccc2OC)c(=O)[nH]c1=O	4%	-14	2%	8%	-3%
O=C1CSC(c2ccccc2Cl)c2cc(Cl)ccc2N1 (stereo unspecified)	.	.	.	6%	1%
O=C(NCC(c1cccnc1)N1CCOCC1)Oc1ccccc1 (stereo unspecified)	-6%	6	-3%	16%	-2%
O[C@@H]1[C@H](O)[C@H]2[C@@H](O)CCN2C[C@@H]1O	.	-2	.	-1%	35µM*
O=C1Nc2ccc(Br)cc2C(c2ccc(Cl)cc2)=NC1O (stereo unspecified)	.	.	5%	.	.
O=c1cc(-c2ccc(O)c(O)c2)oc2c(C3O[C@H](CO)[C@@H](O)[C@H](O)[C@H]3O)c(O)cc(O)c12 (stereo partly specified)	?	-14	4.5µM*	-9%	-16%
CCOc1cc(/C=C2/NC(=O)N(CC(=O)Nc3cccc(C)c3)C2=O)ccc1O	-4%	2	22µM*	-2%	-7%
SMILES	GAA inh	GLA inh pH 4.5	GAA glycogen	GLA spleen mod	GAA spleen mod
O=C1CC(NC(=O)C(F)(F)F)=NN1c1ccccc1	4%	-11	18µM*	0%	-12%
CCCCC/C=C\C/C=C\C/C=C\C/C=C\CCCC(=O)Nc1ccc(O)cc1C	.	-7	.	?	3%
O=c1[nH]c(=O)n(Cc2ccco2)c(O)c1/C=N/N1CCCCCC1	-2%	7	-52%	8%	6%
Cc1cc2c(s1)Nc1ccccc1N=C2N1CCN(C)CC1	0%[15.4 µM]	0	5.6µM*	-6%	-3%
CCCC/C(C)=C/[C@@H](NP(=O)(c1ccccc1)c1ccccc1)c1ccccc1	?	-1	1.3µM*	7%	2%
CN1CC(C(=O)c2ccc(Cl)cc2)C(c2ccccc2F)C1 (stereo unspecified)	6%	2	3%	9%	1%
CCCC/C=C/[C@@H](NP(=O)(c1ccccc1)c1ccccc1)c1ccccc1OC	.	-17	.	8%	-1%
CN1C(=O)C(Cc2ccc3c(c2)OCO3)C(=O)N(C)C1=O	-4%	-2	40µM*	3%	-5%
C[C@]12CC[C@@H]3c4cc(O)c(O)cc4CC[C@H]3[C@@H]1CC[C@@H]2O	-34%[15.4 µM]	-11	3.1µM*	4%	7%
CC12CCCCC1N(O)CN2O (stereo unspecified)	-1%	5	18µM*	5%	2%
C[C@]12CC[C@@H]3c4ccc(O)c(O)c4CC[C@H]3[C@@H]1CC[C@@H]2O	-13%[15.4 µM]	-22	8.8µM*	11%	11%
